# Results: PubChem BioAssay AID538 (PCMD, 2006)
# Out of some 62,000 compounds screened, about 100 (0.16%) were called active. What follows is part of a selection rich in actives, with near analogues and random picks from the rest. Unmarked numbers belong to inactive results.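 Rule for the calls: active = inhibition above 20% in each of the two 10-compound mixture wells holding the compound; inactive = the rest.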
# Biological target: Complement C1s subcomponent (Homo sapiens) (UniProt P09871)
# Experiment: complement C1s protease inhibitors, primary screen, biochemical, 10-compound mixtures (AID 538);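 note: 0% = enzyme wells lacking compound mixture and 100% = no-enzyme blank wells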
# Conditions: purified C1s, fluorogenic AMC substrate, pooled mixtures; screened at 5 µM (by protocol)
# Chain of Complement C1s subcomponent (Homo sapiens) (P09871 16-437 limits assumed): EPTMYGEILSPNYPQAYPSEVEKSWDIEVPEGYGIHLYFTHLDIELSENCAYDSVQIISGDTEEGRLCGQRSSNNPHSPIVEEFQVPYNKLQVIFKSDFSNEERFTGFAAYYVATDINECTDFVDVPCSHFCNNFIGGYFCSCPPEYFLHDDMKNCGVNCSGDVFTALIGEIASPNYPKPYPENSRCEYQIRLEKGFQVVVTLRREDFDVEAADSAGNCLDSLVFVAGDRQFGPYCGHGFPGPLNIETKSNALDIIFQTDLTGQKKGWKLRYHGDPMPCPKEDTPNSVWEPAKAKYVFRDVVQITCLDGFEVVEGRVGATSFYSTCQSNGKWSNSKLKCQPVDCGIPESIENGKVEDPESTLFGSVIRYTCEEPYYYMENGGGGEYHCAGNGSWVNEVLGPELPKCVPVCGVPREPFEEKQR
# Chain of Complement C1s subcomponent (Homo sapiens) (P09871 438-688 limits assumed): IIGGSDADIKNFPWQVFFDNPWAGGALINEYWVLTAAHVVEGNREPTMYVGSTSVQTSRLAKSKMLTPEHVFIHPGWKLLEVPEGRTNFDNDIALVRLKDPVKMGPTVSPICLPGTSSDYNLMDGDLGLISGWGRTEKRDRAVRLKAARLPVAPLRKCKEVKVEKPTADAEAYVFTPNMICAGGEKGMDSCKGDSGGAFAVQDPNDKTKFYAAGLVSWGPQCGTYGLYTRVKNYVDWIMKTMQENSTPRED
row,Compound,mean inhibition % of two 10-compound mixtures (hits give high values)
1,CCCS(=O)(=O)N1CCC(C(=O)NCCCN(C)Cc2ccccc2)CC1,2.46%
2,O=C1NC2(CCCCC2)N=C1c1ccccc1,2.35%
3,COc1ccc(S(=O)(=O)Nc2ccc(S(=O)(=O)N3CCCCC3)cc2)cc1OC,-2.79%
4,CC(C)Nc1nc(N(c2ccccc2)c2ccccc2)nc(-n2ccnc2)n1,9.18%
5,COC(=O)c1cccc(NC(=O)CN2CCC(NC(=O)c3cc(OC)c(OC)c(OC)c3)CC2)c1,-69.7%
6,Cc1ccccc1CSc1nnc(Cn2c(=O)sc3ccccc32)n1C,4.08%
7,COCCCNC(=O)COc1cc(C)c(Cl)c(C)c1,-0.425%
8,CCc1cc(Br)ccc1NC(=O)C1CCCO1 (centres undefined),4.52%
9,CC(C)(C)NC(=O)C(c1ccco1)N(Cc1ccc2c(c1)OCO2)C(=O)Cn1nnc2ccccc21 (centres undefined),22% (active)
10,Cc1ncc(CC(=O)n2cc(C(=O)c3cc(Cl)ccc3O)cn2)s1,8.66%
11,Cn1c(/C(C#N)=C2/CCCCCN2)nc2ccccc21,-6.22%
12,Cc1ccc(-c2nc(COC(=O)c3c(C)noc3C)cs2)cc1,3.81%
13,O=S(=O)(/C=C/c1ccccc1)NCCc1ccccn1,-2.77%
14,O=C1c2ccccc2C(O)N1Cc1ccccc1 (centres undefined),-43.8%
15,COc1ccccc1N(C(=O)Cn1nnc2ccccc21)C(C(=O)NCc1ccco1)c1ccc(C)o1 (centres undefined),8.72%
16,C=CCn1c(CC(=O)Nc2cccc(OC)c2)nnc1SCC(=O)NC1CCCCC1,-2.35%
17,CCCn1c(=NC(C)=O)c(C(=O)OCC)cc2c(=O)n3ccccc3nc21,-168%
18,CCCCSc1nnc(-c2ccc(NC(=O)CC)cc2)n1C,10.2%
19,Cc1ccc(Cn2nnc3c(=O)n(CC(=O)N4CCCCC4)cnc32)cc1,-35.5%
20,O=C(CSc1nc2cc3c(cc2c(=O)n1CCC1=CCCCC1)OCO3)NCc1ccco1,2.65%
21,Cc1cc(C)c(C#N)c(SCc2ccccc2C(=O)O)n1,-0.765%
22,COC(=O)Cn1c(=NC(=O)CSCC(=O)Nc2cc(C)on2)sc2ccccc21,5.49%
23,c1cc(-c2nn[nH]n2)ccc1CN1CCCCC1,14.2%
24,Cc1cc(NC(=O)COn2nnc3ccccc32)no1,0.88%

row,Compound,mean inhibition % of two 10-compound mixtures (hits give high values)
1,N#Cc1cccc(CSc2nnc(CCCO)n2-c2ccccc2)c1,-5.26%
2,COc1ccccc1Nc1nc(N)nc(CN(C)C2CCCCC2)n1,-40.1%
3,O=C(C(Cc1ccccc1)n1cccc1)N1CCN(C2CCCCC2)CC1 (centres undefined),11.2%
4,CCCn1c(=O)c2ccccc2n2c(SCC(=O)/C(C#N)=C(\C)N)nnc12,-0.9%
5,CCOC(=O)C1Cn2c(nc3c(c2=O)C(C)(CC)Cc2ccccc2-3)S1 (centres undefined),-5.78%
6,COc1cccc(OCC(=O)Nc2ccccc2C(N)=O)c1,16.6%
7,N#Cc1ccccc1-n1c(N)c(C(=O)N2CCCC2)sc1=S,-0.195%
8,CC(C)CCNC(=O)C(C)N(C(=O)Cn1nnc(-c2ccc(F)cc2)n1)C1CCCC1 (centres undefined),-3.08%
9,Cc1ccccc1C(=O)NCCN=C1NS(=O)(=O)c2ccccc21,-24.8%
10,O=C(OC1CCOC1=O)c1ccc(-c2nc3ccccc3s2)s1 (centres undefined),3.37%
11,CCCOC(=O)C1=C(C)NC2=C(C(=O)C(C(=O)OC)C(C)C2)C1c1ccc(N(C)C)cc1 (centres undefined),-5.72%
12,COc1ccc(C(=O)Nc2c(N)nc(SCC(=O)N3CCC(C)CC3)[nH]c2=O)cc1OC,-31.6%
13,COc1cccc(-c2nnc(NC(=O)c3ccc(S(=O)(=O)N(CC(C)C)CC(C)C)cc3)o2)c1,14%
14,COC(=O)c1ccc(NC(=O)CSc2nnc(-c3ccncc3)n2C)cc1,4.27%
15,CCOC(=O)CCC(=O)OCC(=O)NC(C)C1CC2CCC1C2 (centres undefined),-1.13%
16,COc1ccc(-n2c(SCC(=O)Nc3ccc4c(c3)OCO4)nnc2C(C)N2CCCCC2)cc1 (centres undefined),-12.3%
17,COc1cccc(N2C(=O)CC(N3CCN(S(=O)(=O)c4ccccc4)CC3)C2=O)c1 (centres undefined),-26.5%
18,CCC(C)(C)NC(=O)C(c1cccn1C)N(Cc1ccc(C)cc1)C(=O)Cn1nnc2ccccc21 (centres undefined),-0.485%
19,CCCC(=O)Nc1ccc(C(=O)NCCCn2ccnc2)cc1,14.7%
20,CCN(c1ccccc1)S(=O)(=O)c1cccc(C(=O)O)c1,-13.8%
21,CCOC(=O)C(CCOc1cccc(CC)c1)C(=O)OCC,-10.1%
22,COC(=O)COc1ccc2oc(=O)cc(C)c2c1,10.3%
23,CC1(C)CC(=O)C(C=NCCC2=CCCCC2)=C(O)C1,-0.72%
24,C=C(C)COc1ccc(-c2n[nH]c(C)c2-c2ccccc2OC)c(O)c1,15.7%

row,Compound,mean inhibition % of two 10-compound mixtures (hits give high values)
1,Cc1ccc(C(=O)N2CCCCCC2)cc1Br,48.4%
2,Cc1ccc2c(c1)c1ncn(CCC3=CCCCC3)c(=O)c1n2C,2.97%
3,O=C(O)c1cc(S(=O)(=O)N2CCCCCC2)c(Cl)cc1Cl,-41%
4,CC1(C)CC(=O)C=C(NCc2ccncc2)C1,-4.76%
5,CN1CCCc2cc(C#N)c(=O)[nH]c21,-74.4%
6,CC(C)n1c(NCc2c[nH]c3ccccc23)nc2ccccc21,-7.58%
7,CC(NC(=O)c1cc(-c2ccccc2)on1)c1ccccc1 (centres undefined),-25.3%
8,O=C(Nc1ccc(Cl)cn1)Nc1cccs1,7.83%
9,Cn1nc(-c2ccc(Cl)cc2)c2cc(C(=O)NCc3ccco3)sc21,10.9%
10,CC(C)(C)C(=O)CCN1C(=O)C2(OCCO2)c2ccccc21,10.6%
11,COC(=O)c1ccc(Oc2nc(NC(C)C)nc(SC)n2)cc1,-1.35%
12,COc1ccc(S(=O)(=O)Nc2c(C)n(C)n(-c3ccccc3)c2=O)cc1,-40.7%
13,CCOC(=O)c1[nH]c2ccc(C)cc2c1N=C(C)N(C)C,-3.15%
14,CCOc1ccccc1C1CC(c2ccccc2)Nc2nc(N)nn21 (centres undefined),-0.62%
15,Cc1nc(Nc2ccc3c(c2)OCCO3)c2nnn(Cc3ccccc3Cl)c2n1,-7.66%
16,CC(=O)Nc1ccc(NC(=O)CN2CCCC(C)C2)c(Cl)c1 (centres undefined),8.18%
17,COc1ccccc1-c1cc(C(=O)NCCCn2ccnc2)no1,9.65%
18,COc1nc(OC)nc(N(C)CCO)n1,-12.5%
19,CCCCc1nc2ccccc2c(=O)n1NC(=O)c1c(O)c2cccc3c2n(c1=O)CC3,4.25%
20,Cc1nnc(C)n1/N=C/c1ccc(C(C)C)cc1,5.96%
21,O=c1[nH]nc(CSCc2ccccc2Cl)[nH]1,-7.92%
22,CCOC(=O)CN(C(=O)CN1CCOCC1)c1ccc(Br)cc1,1.94%
23,Cc1ccc(NC(=O)N2CCC(C(=O)NCc3ccc(F)cc3)CC2)cc1,26.6%
24,CCOC(=O)Cc1csc(NC(=O)CSc2nc(C)cc(=O)[nH]2)n1,-2.67%

row,Compound,mean inhibition % of two 10-compound mixtures (hits give high values)
1,Nc1nc(SCCOc2ccccc2)n[nH]1,2.17%
2,Cc1c(C(=O)Nc2ccccc2Cl)oc2ccc(S(=O)(=O)N3CCC4(CC3)OCCO4)cc12,-4.62%
3,OC(COc1cccc2ccccc12)CN1CCN(c2ccccn2)CC1 (centres undefined),-2.25%
4,COc1ccc(N2C(=O)CN=C2Nc2cccc(C)c2C)cc1OC,13.9%
5,CCCc1cc(=O)[nH]c(SCc2ccc(C#N)cc2)n1,-9.73%
6,CC(C)OC(=O)c1cc(NC(=O)C2C3CCC(O3)C2C(=O)O)cc(C(=O)OC(C)C)c1 (centres undefined),-14.5%
7,COC(=O)C(C)n1cnc2c(nnn2-c2cccc(Cl)c2)c1=O (centres undefined),-40.6%
8,O=C(O)C1CC(=O)N(Cc2cccnc2)C1 (centres undefined),5.36%
9,CCNc1nc(SCCOc2ccccc2)nc(N(C)C)n1,3.09%
10,Cc1nc(C)c(C(=O)Nc2ccc(C)c(F)c2)o1,4.8%
11,CC1OC2C(OC1C)N(S(C)(=O)=O)CCN2S(C)(=O)=O (centres undefined),6.29%
12,Cc1occc1C(=O)N1CCCc2ccccc21,-1.12%
13,CC1CN(Cc2nc3c(c(=O)n(C)c(=O)n3C)n2Cc2cccc(Cl)c2)CC(C)O1 (centres undefined),-18.5%
14,O=S(=O)(NCCOc1cccc2cccnc12)c1ccc(F)cc1,8.29%
15,O=C(NCCCN1CCOCC1)c1cc(-c2ccc(Cl)cc2)on1,4.71%
16,CS(=O)(=O)N(C(=O)NC(=O)NC1CCS(=O)(=O)C1)C1CCCCC1 (centres undefined),-74.3%
17,CCn1c(-c2cc(OC)ccc2OC)csc1=Nc1c(C)n(C)n(-c2ccccc2)c1=O,11.4%
18,Cc1nn(-c2ccccc2)c2[nH]c(C(F)(F)F)cc(=O)c12,1.25%
19,O=C(CN1CCN(c2ccccn2)CC1)NCc1cccs1,-12.2%
20,CC(=O)N1CCN(c2cccc(C)c2C)CC1,6.81%
21,N#Cc1cccc(NC(=O)CCC2CCCC2)c1,-2.16%
22,C#CCN1C(=O)C(O)(CC(=O)c2cc(OC)ccc2OC)c2ccccc21 (centres undefined),11.6%
